# According to paper PMC7862700, “An all-to-all approach to the identification of sequence-specific readers for epigenetic DNA modifications on cytosine”:
# Legend:
# Assay in all cases: DAPPL (digital affinity profiling via proximity ligation, sequencing); 10 mM Tris-HCl pH 7.5, 50 mM NaCl, 1 mM DTT, 4% glycerol, room temperature, 30 min; GST-TFs on glutathione beads, 16-mer random dsDNA library, 0.1% formaldehyde crosslink after washing; high values mean tight binding
# FLI1 = target: T1, FLI1 (Homo sapiens, UniProt Q01543 1-452); details: protein: recombinant; tags: N-terminal GST; dsDNA, one strand shown
# T1 sequence: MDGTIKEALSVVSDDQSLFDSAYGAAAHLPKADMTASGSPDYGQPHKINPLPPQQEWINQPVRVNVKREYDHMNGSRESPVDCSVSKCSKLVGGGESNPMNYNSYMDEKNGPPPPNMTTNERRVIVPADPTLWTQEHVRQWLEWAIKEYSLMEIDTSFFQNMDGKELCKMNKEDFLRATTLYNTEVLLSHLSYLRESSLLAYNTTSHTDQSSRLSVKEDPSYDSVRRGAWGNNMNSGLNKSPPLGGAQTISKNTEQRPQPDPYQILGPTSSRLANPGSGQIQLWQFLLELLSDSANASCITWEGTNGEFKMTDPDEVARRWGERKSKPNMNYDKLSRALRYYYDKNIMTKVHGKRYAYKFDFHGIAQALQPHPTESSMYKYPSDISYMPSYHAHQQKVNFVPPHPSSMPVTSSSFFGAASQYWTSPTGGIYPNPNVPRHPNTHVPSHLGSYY
# Method in brief: (§1)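 Binding signal is given per hexamer as its read frequency for a factor divided by its frequency in the tag-only sample. GST-fused human transcription factors were expressed in yeast, captured on glutathione beads, barcoded with DNA and pooled with that sample, then incubated with 200 nmole of a 16-mer random double-stranded DNA library in Tris/NaCl/DTT/glycerol buffer for 30 min at room temperature. The pools were then washed, crosslinked, proximity-ligated, amplified by PCR and sequenced on an Illumina NextSeq500.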
# ELK1 = target: T2, ELK1 (Homo sapiens, UniProt P19419 1-428); details: protein: recombinant; tags: N-terminal GST; dsDNA, one strand shown
# T2 sequence: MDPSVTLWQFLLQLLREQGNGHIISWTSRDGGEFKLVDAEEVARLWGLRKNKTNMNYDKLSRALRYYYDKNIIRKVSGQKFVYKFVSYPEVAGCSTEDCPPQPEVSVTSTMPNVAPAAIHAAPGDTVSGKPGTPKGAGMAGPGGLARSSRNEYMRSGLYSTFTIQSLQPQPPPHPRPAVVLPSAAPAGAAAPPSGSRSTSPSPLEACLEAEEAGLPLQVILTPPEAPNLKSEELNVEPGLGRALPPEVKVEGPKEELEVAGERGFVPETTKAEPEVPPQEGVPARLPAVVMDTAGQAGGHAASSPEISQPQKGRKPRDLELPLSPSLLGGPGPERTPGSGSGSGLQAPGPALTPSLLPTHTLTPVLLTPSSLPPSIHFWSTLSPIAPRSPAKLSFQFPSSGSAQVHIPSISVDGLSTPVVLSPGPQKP
# Method in brief: as §1
# GABPA = target: T3, GABPA (Homo sapiens, UniProt Q06546 1-454); details: protein: recombinant; tags: N-terminal GST; dsDNA, one strand shown
# T3 sequence: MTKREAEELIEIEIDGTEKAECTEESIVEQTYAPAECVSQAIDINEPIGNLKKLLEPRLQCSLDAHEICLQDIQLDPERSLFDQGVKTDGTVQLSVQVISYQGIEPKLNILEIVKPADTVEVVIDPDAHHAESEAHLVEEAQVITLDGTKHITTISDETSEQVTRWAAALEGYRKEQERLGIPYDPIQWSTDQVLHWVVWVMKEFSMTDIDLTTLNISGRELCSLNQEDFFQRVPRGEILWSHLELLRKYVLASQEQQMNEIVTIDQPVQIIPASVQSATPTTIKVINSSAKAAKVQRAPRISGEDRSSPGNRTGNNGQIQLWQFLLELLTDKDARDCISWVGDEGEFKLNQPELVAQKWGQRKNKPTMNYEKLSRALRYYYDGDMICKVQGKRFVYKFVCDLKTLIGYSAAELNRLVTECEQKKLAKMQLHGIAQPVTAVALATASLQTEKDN
# Method in brief: as §1
# ERG = target: T4, ERG (Homo sapiens, UniProt P11308 1-479); details: protein: recombinant; tags: N-terminal GST; dsDNA, one strand shown
# T4 sequence: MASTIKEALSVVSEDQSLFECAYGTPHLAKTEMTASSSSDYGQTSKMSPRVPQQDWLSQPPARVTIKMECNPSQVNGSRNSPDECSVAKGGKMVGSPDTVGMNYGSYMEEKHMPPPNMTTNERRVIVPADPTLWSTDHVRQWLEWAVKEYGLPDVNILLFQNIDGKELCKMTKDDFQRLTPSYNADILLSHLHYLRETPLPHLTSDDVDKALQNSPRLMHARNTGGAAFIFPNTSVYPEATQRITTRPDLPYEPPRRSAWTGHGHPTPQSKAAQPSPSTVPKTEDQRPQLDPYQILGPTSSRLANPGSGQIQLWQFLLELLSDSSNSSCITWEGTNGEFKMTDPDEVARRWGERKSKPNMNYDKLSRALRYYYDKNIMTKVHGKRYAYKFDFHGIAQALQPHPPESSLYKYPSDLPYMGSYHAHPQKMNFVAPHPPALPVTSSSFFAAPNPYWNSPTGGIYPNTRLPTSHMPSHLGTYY
# Method in brief: as §1
# ELF1 = ELF1 (Homo sapiens, UniProt P32519 1-619); details: protein: recombinant; tags: N-terminal GST; dsDNA, one strand shown
# Sequence of ELF1 (P32519 whole entry): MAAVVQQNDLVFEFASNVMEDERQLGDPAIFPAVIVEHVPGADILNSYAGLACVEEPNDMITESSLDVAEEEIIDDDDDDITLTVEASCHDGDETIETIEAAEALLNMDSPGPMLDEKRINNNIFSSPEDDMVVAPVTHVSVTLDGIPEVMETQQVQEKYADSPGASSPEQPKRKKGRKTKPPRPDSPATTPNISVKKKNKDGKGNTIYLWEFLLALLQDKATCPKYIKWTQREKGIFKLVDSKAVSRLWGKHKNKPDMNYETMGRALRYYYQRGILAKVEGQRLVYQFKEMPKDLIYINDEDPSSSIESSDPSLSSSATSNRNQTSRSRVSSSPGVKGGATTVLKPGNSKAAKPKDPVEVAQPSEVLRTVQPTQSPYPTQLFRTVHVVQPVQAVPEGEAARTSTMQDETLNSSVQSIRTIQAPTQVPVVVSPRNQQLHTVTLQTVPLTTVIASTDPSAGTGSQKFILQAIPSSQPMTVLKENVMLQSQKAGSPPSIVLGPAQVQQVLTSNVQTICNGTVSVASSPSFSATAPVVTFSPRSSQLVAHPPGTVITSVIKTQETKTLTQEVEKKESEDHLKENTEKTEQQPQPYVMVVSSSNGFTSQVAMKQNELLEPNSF
# Method in brief: as §1
# EHF = target: T5, EHF (Homo sapiens, UniProt Q9NZC4 1-300); details: protein: recombinant; tags: N-terminal GST; dsDNA, one strand shown
# T5 sequence: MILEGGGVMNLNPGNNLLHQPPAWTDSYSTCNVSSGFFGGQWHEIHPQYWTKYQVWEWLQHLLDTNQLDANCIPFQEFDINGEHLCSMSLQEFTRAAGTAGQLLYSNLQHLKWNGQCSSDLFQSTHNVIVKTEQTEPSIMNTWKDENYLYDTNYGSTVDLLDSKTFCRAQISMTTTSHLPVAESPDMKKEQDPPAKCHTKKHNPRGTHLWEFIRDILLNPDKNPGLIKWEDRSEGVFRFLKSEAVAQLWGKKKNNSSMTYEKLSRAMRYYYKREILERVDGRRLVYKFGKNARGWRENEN
# Method in brief: as §1
# SPI1 = SPI1 (Homo sapiens, UniProt P17947 1-270); details: protein: recombinant; tags: N-terminal GST; dsDNA, one strand shown
# Method in brief: as §1
# SPIB = SPIB (Homo sapiens, UniProt Q01892 1-262); details: protein: recombinant; tags: N-terminal GST; dsDNA, one strand shown
# Sequence of SPIB (Q01892 whole entry): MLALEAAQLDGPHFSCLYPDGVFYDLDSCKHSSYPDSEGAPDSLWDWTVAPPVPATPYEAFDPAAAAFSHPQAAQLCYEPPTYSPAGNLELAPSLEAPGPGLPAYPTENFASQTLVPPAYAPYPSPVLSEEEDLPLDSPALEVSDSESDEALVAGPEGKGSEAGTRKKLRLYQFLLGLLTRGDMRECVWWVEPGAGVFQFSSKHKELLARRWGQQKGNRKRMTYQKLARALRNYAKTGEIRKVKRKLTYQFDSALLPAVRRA
# Method in brief: as §1
# ELK3 = target: T6, ELK3 (Homo sapiens, UniProt P41970 1-407); details: protein: recombinant; tags: N-terminal GST; dsDNA, one strand shown
# T6 sequence: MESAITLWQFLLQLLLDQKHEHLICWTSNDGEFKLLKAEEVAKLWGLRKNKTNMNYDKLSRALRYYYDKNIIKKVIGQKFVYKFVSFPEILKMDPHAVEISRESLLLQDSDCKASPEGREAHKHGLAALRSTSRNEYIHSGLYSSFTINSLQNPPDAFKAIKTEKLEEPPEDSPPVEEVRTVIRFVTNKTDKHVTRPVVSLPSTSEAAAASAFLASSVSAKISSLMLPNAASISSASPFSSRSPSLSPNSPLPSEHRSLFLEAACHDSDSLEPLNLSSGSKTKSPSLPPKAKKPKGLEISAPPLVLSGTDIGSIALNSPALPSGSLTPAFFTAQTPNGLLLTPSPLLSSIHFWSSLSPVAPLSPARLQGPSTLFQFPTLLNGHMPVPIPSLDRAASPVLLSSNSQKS
# Method in brief: as §1
# FEV = target: T7, FEV (Homo sapiens, UniProt Q99581 1-238); details: protein: recombinant; tags: N-terminal GST; dsDNA, one strand shown
# T7 sequence: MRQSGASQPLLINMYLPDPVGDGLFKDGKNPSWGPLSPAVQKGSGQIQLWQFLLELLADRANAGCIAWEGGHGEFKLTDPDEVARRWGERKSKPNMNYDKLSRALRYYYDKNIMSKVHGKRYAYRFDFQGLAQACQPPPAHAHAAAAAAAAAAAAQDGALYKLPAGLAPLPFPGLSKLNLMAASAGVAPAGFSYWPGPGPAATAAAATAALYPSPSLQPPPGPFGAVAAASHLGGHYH
# Method in brief: as §1
# ETV5 = ETV5 (Homo sapiens, UniProt P41161 1-510); details: protein: recombinant; tags: N-terminal GST; dsDNA, one strand shown
# Sequence of ETV5 (P41161 whole entry): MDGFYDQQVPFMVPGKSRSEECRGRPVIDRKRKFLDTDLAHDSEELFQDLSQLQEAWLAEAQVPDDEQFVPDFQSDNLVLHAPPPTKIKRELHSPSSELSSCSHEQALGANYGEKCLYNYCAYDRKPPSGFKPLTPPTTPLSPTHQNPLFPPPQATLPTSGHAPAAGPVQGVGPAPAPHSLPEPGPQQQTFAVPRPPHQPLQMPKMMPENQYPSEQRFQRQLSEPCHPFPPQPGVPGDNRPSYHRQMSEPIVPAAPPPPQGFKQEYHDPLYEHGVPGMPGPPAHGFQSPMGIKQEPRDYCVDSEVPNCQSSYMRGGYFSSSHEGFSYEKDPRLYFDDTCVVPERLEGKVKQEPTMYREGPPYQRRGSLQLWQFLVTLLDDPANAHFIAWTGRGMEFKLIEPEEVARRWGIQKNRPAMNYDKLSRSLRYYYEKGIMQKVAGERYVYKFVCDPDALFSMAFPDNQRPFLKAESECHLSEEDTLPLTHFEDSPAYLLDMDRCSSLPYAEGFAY
# Method in brief: as §1
# HSF1 = HSF1 (Homo sapiens, UniProt Q00613 1-529); details: protein: recombinant; tags: N-terminal GST; chain copies: 3; dsDNA, one strand shown
# Sequence of HSF1 (Q00613 whole entry): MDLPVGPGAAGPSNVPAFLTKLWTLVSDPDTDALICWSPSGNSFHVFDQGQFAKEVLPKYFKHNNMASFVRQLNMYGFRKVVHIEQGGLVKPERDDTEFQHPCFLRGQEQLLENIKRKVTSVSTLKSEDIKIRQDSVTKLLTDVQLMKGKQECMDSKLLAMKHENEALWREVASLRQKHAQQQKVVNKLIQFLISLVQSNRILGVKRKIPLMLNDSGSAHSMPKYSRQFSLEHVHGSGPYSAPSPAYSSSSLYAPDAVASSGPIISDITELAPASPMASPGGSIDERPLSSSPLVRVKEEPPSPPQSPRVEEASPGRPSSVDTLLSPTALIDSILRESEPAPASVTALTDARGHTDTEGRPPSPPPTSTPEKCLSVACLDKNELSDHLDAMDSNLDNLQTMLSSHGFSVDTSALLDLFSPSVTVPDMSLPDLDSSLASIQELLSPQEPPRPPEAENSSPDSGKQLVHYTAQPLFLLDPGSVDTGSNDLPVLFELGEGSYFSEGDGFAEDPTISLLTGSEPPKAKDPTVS
# Method in brief: as §1
# SPIC = target: T8, SPIC (Homo sapiens, UniProt Q8N5J4 1-248); details: protein: recombinant; tags: N-terminal GST; dsDNA, one strand shown
# T8 sequence: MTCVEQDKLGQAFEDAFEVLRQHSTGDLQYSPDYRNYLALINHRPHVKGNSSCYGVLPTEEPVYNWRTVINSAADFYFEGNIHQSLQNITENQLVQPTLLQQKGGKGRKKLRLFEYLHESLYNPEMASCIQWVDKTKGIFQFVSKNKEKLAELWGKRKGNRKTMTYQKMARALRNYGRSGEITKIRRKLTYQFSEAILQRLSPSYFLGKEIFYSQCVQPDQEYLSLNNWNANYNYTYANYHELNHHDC
# Method in brief: as §1
# ELF4 = ELF4 (Homo sapiens, UniProt Q99607 1-663); details: protein: recombinant; tags: N-terminal GST; dsDNA, one strand shown
# Sequence of ELF4 (Q99607 whole entry): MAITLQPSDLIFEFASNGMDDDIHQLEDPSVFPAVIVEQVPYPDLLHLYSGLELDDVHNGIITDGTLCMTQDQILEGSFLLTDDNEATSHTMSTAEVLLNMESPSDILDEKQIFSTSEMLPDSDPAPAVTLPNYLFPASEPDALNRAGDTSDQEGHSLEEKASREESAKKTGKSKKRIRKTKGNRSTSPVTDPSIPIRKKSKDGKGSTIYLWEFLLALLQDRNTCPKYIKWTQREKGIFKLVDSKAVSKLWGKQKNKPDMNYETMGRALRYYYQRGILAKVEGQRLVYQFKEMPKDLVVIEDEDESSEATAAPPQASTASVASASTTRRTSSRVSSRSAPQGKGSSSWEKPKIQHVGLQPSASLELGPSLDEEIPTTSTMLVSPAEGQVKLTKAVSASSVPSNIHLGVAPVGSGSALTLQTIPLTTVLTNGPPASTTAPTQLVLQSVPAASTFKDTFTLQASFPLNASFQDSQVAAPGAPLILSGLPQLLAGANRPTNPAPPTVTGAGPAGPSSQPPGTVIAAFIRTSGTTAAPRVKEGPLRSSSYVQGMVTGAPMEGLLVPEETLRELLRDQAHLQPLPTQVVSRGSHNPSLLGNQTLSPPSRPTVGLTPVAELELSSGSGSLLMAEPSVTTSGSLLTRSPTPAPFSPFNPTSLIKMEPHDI
# Method in brief: as §1
# ELK4 = target: T9, ELK4 (Homo sapiens, UniProt P28324-2 1-405); details: protein: recombinant; tags: N-terminal GST; dsDNA, one strand shown
# T9 sequence: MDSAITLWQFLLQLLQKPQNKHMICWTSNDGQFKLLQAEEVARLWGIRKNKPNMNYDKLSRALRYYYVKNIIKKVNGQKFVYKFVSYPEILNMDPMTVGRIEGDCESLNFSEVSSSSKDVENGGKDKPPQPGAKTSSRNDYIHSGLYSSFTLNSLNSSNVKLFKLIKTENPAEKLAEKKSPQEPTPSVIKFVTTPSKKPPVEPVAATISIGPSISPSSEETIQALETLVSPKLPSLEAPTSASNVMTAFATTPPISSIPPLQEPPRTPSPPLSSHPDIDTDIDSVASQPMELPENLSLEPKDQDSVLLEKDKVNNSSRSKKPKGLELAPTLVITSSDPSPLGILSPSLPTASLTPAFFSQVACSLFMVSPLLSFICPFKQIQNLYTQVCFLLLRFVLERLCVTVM
# Method in brief: as §1
# ETV2 = target: T10, ETV2 (Homo sapiens, UniProt O00321 1-342); details: protein: recombinant; tags: N-terminal GST; dsDNA, one strand shown
# T10 sequence: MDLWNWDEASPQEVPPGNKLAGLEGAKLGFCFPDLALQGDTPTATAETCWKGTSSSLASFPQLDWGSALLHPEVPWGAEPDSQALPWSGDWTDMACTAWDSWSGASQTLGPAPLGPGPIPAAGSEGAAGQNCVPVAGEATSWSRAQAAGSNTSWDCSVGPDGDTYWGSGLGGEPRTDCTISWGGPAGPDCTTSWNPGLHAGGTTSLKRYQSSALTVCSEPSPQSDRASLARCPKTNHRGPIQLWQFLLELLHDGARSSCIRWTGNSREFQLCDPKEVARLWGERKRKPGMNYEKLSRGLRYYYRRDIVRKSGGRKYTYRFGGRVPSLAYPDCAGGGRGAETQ
# Method in brief: as §1
# ELF3 = target: T11, ELF3 (Homo sapiens, UniProt P78545 1-371); details: protein: recombinant; tags: N-terminal GST; dsDNA, one strand shown
# T11 sequence: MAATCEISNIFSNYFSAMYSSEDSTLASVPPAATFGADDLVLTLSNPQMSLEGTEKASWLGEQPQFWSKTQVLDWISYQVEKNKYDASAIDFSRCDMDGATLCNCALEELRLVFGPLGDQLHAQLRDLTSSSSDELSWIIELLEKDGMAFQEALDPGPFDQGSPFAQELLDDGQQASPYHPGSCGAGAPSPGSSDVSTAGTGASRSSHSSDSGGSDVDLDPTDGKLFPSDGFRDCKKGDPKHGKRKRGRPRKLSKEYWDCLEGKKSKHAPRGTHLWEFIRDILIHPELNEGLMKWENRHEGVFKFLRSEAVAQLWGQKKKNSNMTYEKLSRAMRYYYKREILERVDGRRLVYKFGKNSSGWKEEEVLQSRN
# Method in brief: as §1
# CRX = CRX (Homo sapiens, UniProt O43186 1-299); details: protein: recombinant; tags: N-terminal GST; dsDNA, one strand shown
# Sequence of CRX (O43186 whole entry): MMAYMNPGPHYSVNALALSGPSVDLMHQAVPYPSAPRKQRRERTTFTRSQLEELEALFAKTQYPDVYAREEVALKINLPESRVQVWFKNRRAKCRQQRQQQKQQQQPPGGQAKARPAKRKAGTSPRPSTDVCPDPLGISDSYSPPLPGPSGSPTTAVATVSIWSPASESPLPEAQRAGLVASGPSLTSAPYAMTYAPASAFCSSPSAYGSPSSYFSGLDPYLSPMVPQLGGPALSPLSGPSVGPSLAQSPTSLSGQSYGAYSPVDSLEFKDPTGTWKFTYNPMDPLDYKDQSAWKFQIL
# Method in brief: as §1
# ETV1 = ETV1 (Homo sapiens, UniProt P50549 1-477); details: protein: recombinant; tags: N-terminal GST; dsDNA, one strand shown
# Sequence of ETV1 (P50549 whole entry): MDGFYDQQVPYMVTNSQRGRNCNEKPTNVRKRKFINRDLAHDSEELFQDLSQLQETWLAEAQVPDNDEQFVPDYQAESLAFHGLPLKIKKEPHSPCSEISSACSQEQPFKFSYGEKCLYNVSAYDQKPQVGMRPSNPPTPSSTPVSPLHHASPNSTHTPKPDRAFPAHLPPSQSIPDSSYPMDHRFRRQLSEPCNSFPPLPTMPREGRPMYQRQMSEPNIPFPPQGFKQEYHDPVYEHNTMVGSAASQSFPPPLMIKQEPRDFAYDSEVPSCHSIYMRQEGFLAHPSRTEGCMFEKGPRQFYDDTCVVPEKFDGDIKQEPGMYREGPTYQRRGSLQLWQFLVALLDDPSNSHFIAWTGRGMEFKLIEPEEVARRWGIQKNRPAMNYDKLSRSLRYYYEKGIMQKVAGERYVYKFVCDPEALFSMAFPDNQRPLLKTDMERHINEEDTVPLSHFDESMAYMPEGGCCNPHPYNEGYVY
# Method in brief: as §1
sequence,measurement,setting,value
TGAATA,binding signal,FLI1,"1.05 fold enrichment (6-mer frequency, TF over GST control)"
same,binding signal,ELK1,"1.11 fold enrichment (6-mer frequency, TF over GST control)"
same,binding signal,GABPA,"1.2 fold enrichment (6-mer frequency, TF over GST control)"
same,binding signal,ERG,"1.08 fold enrichment (6-mer frequency, TF over GST control)"
same,binding signal,ELF1,"1.1 fold enrichment (6-mer frequency, TF over GST control)"
same,binding signal,EHF,"1.12 fold enrichment (6-mer frequency, TF over GST control)"
same,binding signal,SPI1,"1.08 fold enrichment (6-mer frequency, TF over GST control)"
same,binding signal,SPIB,"1.05 fold enrichment (6-mer frequency, TF over GST control)"
same,binding signal,ELK3,"1.06 fold enrichment (6-mer frequency, TF over GST control)"
same,binding signal,FEV,"1.06 fold enrichment (6-mer frequency, TF over GST control)"
same,binding signal,ETV5,"1.13 fold enrichment (6-mer frequency, TF over GST control)"
same,binding signal,HSF1,"1.24 fold enrichment (6-mer frequency, TF over GST control)"
same,binding signal,SPIC,"1.22 fold enrichment (6-mer frequency, TF over GST control)"
same,binding signal,ELF4,"1.13 fold enrichment (6-mer frequency, TF over GST control)"
same,binding signal,ELK4,"1.12 fold enrichment (6-mer frequency, TF over GST control)"
same,binding signal,ETV2,"1 fold enrichment (6-mer frequency, TF over GST control)"
same,binding signal,ELF3,"1.08 fold enrichment (6-mer frequency, TF over GST control)"
same,binding signal,CRX,"1.16 fold enrichment (6-mer frequency, TF over GST control)"
same,binding signal,ETV1,"1.15 fold enrichment (6-mer frequency, TF over GST control)"
